Rows were chosen to be rich in hits. Some 1.7% of all compounds tested hit in one or more screens of this group.
HEK293 tox: cytotoxicity counter-screen for GLP-1 receptor inverse agonists; HEK293 cAMP-luciferase reporter cells, luminescence, 24 h; Potency, µM (highest dose often 38.3 µM), for the others: at the top dose activity change, negative = inhibition, hits mostly inhibitors; 410,000 compounds, 0.13% hits; AID 624418;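 also: loss of luciferase light is scored as toxicity; % is scaled to controls: 0 for no effect and ±100 for the full control effect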
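Seeding density was 200 cells/uL; after overnight-length (12 h) culture, 23 nL compounds went on for 24 h at 37 °C. Readout used a luciferase detection reagent, luminescence taken after 12 min at room temperature.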
GLP1R ag: activates the human GLP-1 receptor | P43220 | HEK293 GLP-1R CRE-luciferase, luminescence, 4-6 h; cells express a hypersensitive GLP-1R form | Potency, µM (top dose mostly 45.6 µM), for the others: top-dose activation, usual class: activators | 380,000 compounds, 0.007% hits | AID 624172; also: % of control where 0% means no effect
Target sequence (P43220 whole entry, looked up): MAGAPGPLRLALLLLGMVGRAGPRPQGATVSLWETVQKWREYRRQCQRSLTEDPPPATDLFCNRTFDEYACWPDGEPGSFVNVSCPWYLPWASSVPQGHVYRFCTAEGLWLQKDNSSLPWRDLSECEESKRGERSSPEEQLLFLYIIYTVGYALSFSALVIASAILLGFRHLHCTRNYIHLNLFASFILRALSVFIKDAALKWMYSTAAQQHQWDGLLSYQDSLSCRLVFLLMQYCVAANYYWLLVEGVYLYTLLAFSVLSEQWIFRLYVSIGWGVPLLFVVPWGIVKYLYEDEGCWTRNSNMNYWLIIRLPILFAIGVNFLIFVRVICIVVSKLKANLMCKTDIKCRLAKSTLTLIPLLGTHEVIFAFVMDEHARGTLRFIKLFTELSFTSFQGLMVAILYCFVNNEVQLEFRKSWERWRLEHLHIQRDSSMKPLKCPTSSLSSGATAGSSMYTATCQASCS
GLP-1R inv ag: inverse agonists of human GLP-1 receptor. AID 624417. Potency, µM (doses to about 38.3 µM), for the others: at the highest dose activity change, negative = inhibition, actives largely listed as inhibitors. HEK293 GLP-1R CRE-luciferase, luminescence, 24 h; GLP-1R form is constitutively active. P43220. 410,000 compounds, 1.6% hits; also: % is scaled to controls: 0 for no effect and ±100 for the full control effect; nearly all actives have a fitted effect of over 55% in size
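Cells are plated, allowed 12 hours at 37 deg C, then treated with compounds for 24 hr before luciferase detection reagent is added and luminescence is read after 12 min at room temperature. The HEK293 line carries constitutively active GLP-1R with a cAMP-responsive reporter.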
The depositor's hits bear a star; ? = inconclusive; nt = no result given; [ ] = another dose, or the depositor's remark. Calls follow the shape of the dose curve; as a rule, active = well fitted curve in the direction sought with a large enough effect; inconclusive = small, poorly fitted or top-dose-only effect, or another doubt; inactive = no such curve, though single readings can be large; an effect the other way counts as inactive or inconclusive. Potency is read from the fitted curve at half-maximal effect.

SMILES	HEK293 tox	GLP1R ag	GLP-1R inv ag
COc1ccc(C(=O)NCC(=O)OCc2cc(=O)n3nc(C4CCCCC4)sc3n2)cc1	-1%	nt	-5%
CC(NC(=O)CSc1nc2sc3c(c2c(=O)n1-c1ccccc1)CCCC3)c1ccccc1 (stereo not drawn)	-17%	0%	8.9µM*
O=C(Nc1ccccn1)c1cc2ccccc2o1	-1%	-3%	0%
N=C1S/C(=C\c2ccc(-c3cccc(Cl)c3)o2)C(=O)N1c1nccs1	?	0%	?
COC(=O)Cn1ccc2cc(S(=O)(=O)N3CCCCC3)ccc21	0%	-1%	-16%
O=C(c1ccc2[nH]c3c(c2c1)CCCC3)N1CCN(c2ccc(F)cc2)CC1	-1%[1.53 µM]	-5%	?
CCOC(=O)C1(N(CC)CC)Sc2cc(C)ccc2NC1=O (stereo not drawn)	?	4%	6.3µM*
COc1ccccc1NC(=O)Nc1ccc(C(=O)N2CCCCC2)cc1	-14%	8%	8.9µM*
CCCC(=O)O[C@]1(C(=O)COC(=O)CC)[C@@H](C)C[C@H]2[C@@H]3CCC4=CC(=O)C=C[C@@]4(C)[C@@]3(F)[C@H](O)C[C@@]21C	nt	-4%	nt
O=C(Cn1nc(C(=O)O)c2ccccc2c1=O)Nc1cc(S(=O)(=O)N2CCOCC2)ccc1Cl	-4%	6%	5%
COc1ccc(/C=C/c2nc(C#N)c(N3CCN(c4ccccc4)CC3)o2)cc1OC	2%	nt	-6%
Cc1cc(N/N=C/c2cccc(Cl)c2)nc(-n2nc(C)cc2C)n1	?	1%	?
CC1CCC(N(C)C(=O)CN2C(=O)NC(c3ccccc3)(c3ccccc3)C2=O)CC1 (stereo not drawn)	-2%	-3%	10µM*
Cc1cc2c(c(=O)o1)C(c1ccc([N+](=O)[O-])o1)C(C#N)=C(N)O2 (stereo not drawn)	-2%	0%	17%
O=C1[C@H]2[C@@H](c3ccc(C(F)(F)F)cc3)N[C@]3(CCCN(Cc4ccc(F)cc4)C3=O)[C@H]2C(=O)N1Cc1ccccc1	?	-6%	8.9µM*
Cc1ccc(-c2c3c(=O)n(C)c(=O)n(C)c3c3n2-c2ccccc2NC3c2ccc(C)cc2O)cc1 (stereo not drawn)	-14%	nt	10µM*
CCCn1c(C(C)Nc2nc(-c3ccc(C)cc3)cs2)nc2ccccc21 (stereo not drawn)	?	6%	11µM*
CCOc1ccc(/C=N/NC(=O)Cc2csc(Nc3cccc(C(F)(F)F)c3)n2)cc1	-29%	-20%	2.2µM*
CCc1ccccc1NC(=O)Cn1c(=O)ccc2cc(S(=O)(=O)N3CCC(C)CC3)ccc21	1%	-6%	6%
COc1ccccc1Nc1nnc(SCc2nnc(-c3cc(OC)c(OC)c(OC)c3)o2)s1	-25%	18%	-20%
CCN(CC)CCCNC(=O)C(C)Sc1nc(-c2ccccc2)cc(C(F)(F)F)n1 (stereo not drawn)	2%	9%	2.8µM*
Fc1ccc(-c2cn3cc(Cc4ccccc4)sc3n2)cc1	-10%	nt	?
Cc1ccc(C(=O)CSc2nnc(-c3snnc3C)n2C2CC2)cc1	0%	3%	2%
Cc1ccccc1OCC(O)CN1CCCCC1 (stereo not drawn)	?	-5%	12%
COc1cc(C(=O)OC(C)C(=O)NC(=O)NC2CCCCC2)ccc1OC(F)F (stereo not drawn)	2%	?	?
SMILES	HEK293 tox	GLP1R ag	GLP-1R inv ag
COc1ccc(C2=NC(C)(C)N(CC(=O)Nc3ccc(F)c(F)c3)C2=O)cc1	-1%	nt	-25%
CCCC(CC)Sc1nc2c([nH]1)c(=S)n(C)c(=O)n2C (stereo not drawn)	0.89µM*	3%	?
O=C(CCCOc1ccccc1)N1CCN(c2ccccn2)CC1	-11%	-6%	10µM*
CCOc1ccc(-c2ccc(SCC(=O)Nc3nnc(CC)s3)nn2)cc1	-1%	7%	14%
CC(C)CN(C(=O)COC(=O)c1ccccn1)c1c(N)n(Cc2ccccc2)c(=O)[nH]c1=O	4%	-1%	10%
CC(C)c1ccc(NC2CCCN(C(=O)CC3CCCC3)C2)cc1 (stereo not drawn)	6%	20%	6.3µM*
COCCCNCCCOc1ccc(Cl)cc1C(C)(C)C	?	-3%	5.6µM*
Cc1ccc(C(=O)NCCOC23CC4CC(CC(C4)C2)C3)cc1	-2%	3%	?
CCOC(=O)c1ccc(Oc2nc(N(C)C)nc(N(C)C)n2)cc1	-2%	5%	-61%
CCn1cc(C(=O)OCC(=O)Nc2cccc(Cl)c2C)c(=O)c2ccc(C)nc21	3%	-3%	5%
Cc1ccc(CNC(=O)CCc2c(C)nc3nc(C)nn3c2C)cc1	30%	0%	0%

Source: PubChem
